Consider 40 molecules from PubChem BioAssay (Tox21).

Several values for one entry are separate records, joined by “and”; a condition that tells them apart may be missing. Equal entries are not always repeated. Inconclusive results are not listed. Entries that show only a call come without a potency. The source holds several records for some structures; these can differ, active in one and inactive in another. Activity calls are given as the source filed them. The call rests on the fitted dose curve.
Potency means the concentration at half of the fitted maximal effect.

The test in a line: qHTS assay to identify small molecule agonists of the progesterone receptor (PR) signaling pathway - cell viability counter screen (AID 1346799). Further: nearly all actives have a fitted effect of over 45% in size. The conditions noted are these: PR-UAS-bla HEK293T viability, CellTiter-Glo luminescence, 16 h; series mostly up to 92.4 µM; activity change, negative = cytotoxicity: at the top concentration. An excerpt: National Center for Advancing Translational Sciences [NCATS]
NIH Chemical Genomics Center [NCGC]
U.S. Environmental Protection Agency [EPA]
National Institutes of Environmental Health Sciences [NIEHS]
National Toxicology Program [NTP]
U.S. Food and Drug Administration [FDA]
Progesterone receptor (PR), a nuclear hormone receptor, plays an important role in development, metabolic homeostasis and reproduction. It is activated by the steroid hormone progesterone. Endocrine disrupting chemicals (EDCs) and their interactions with steroid hormone receptors like PR causes disruption of normal endocrine function. To identify the compounds that stimulate PR signaling, a PR-UAS-bla GripTite cell line i.e. PR-UAS-bla HEK293T (Invitrogen, Carlsbad, CA, USA) containing a beta-lactamase reporter gene under the control of an UAS response element was used to screen Tox21 10K compound library. The cytotoxicity of the Tox21 compound library against the PR-bla cell line was tested in parallel by measuring the cell viability using CellTiter-Glo assay in the same wells.
Tox21 Assay Protocol Summary:
PR-UAS-bla HEK293T cells were dispensed at 3,000 cells/5 uL of assay medium containing 2% charcoal stripped FBS per well into black wall/clear-bottom 1536-well plates using a Multidrop Combi (ThermoFisher Scientific, Waltham, MA) dispenser. After the assay plates were incubated at a 37C and 5% CO2 for 6 hr, 23 nL of compounds dissolved in DMSO, positive controls or DMSO only was transferred to the assay plate by a Pintool station (Kalypsys, San Diego, CA). The plates were incubated at 37C and 5% CO2 for 16 hr. Then 1 uL of LiveBLAzer B/G FRET substrate was added using a Flying Reagent Dispenser (FRD, Aurora Discovery, San Diego, CA), the plates were incubated at room temperature for 2 hours, and fluorescence intensity was measured by an Envision plate reader (PerkinElmer, Shelton, CT). For cell viability readout that measures cytotoxicity, 4 uL/well of CellTiter-Glo reagent was added into the assay plates using a FRD. After 30 min incubation at room temperature, the luminescence intensity in the plates was measured using a ViewLux (PerkinElmer) plate reader.
(In general: qHTS replaces the single test concentration by a dilution series.)
For `CCCCOCCOCCOC(=O)CCCCC(=O)OCCOCCOCCCC`, the Potency result is “inactive”.
The same measure, in the same setting: then `O=C(Cl)c1c(Cl)c(Cl)c(C(=O)Cl)c(Cl)c1Cl`, with “inactive”; and `S=c1nc[nH]c2nc[nH]c12`, with 4.74 µM (active) and 11.9 µM (active).
Take `CCOC(=O)C1OC1c1ccccc1` (stereo not given): the “activity change, negative = cytotoxicity” value is -24.3% (inactive).
As to `COCC(=O)O`, the Potency entry was “inactive”.
Same read-out and setting: then `OC1CCCC1`, with “inactive”; and `CC(C)n1c(/C=C/[C@@H](O)C[C@@H](O)CC(=O)O)c(-c2ccc(F)cc2)c2ccccc21`, with 770 nM (active); and `Cn1c([N+](=O)[O-])cnc1COC(N)=O`, with “inactive”.
On the same count and under the same terms, then `Cc1cc(NS(=O)(=O)c2ccc(N)cc2)no1`, with “inactive”.
As to `CN(CCOc1ccc(CC2SC(=O)NC2=O)cc1)c1ccccn1` (stereo not given), the “activity change, negative = cytotoxicity” value is 6.78% [at 42.5 µM] (inactive).
As for `O=c1c(-c2ccc(O)cc2)coc2cc(O)ccc12`, the Potency entry was “inactive”.
For `CCCCCCCCCCCCN`, the “activity change, negative = cytotoxicity” value is -17.8% (inactive).
On to `Cc1cc(=O)[nH]c(C(C)C)n1`, for which the Potency entry is “inactive”.
For `CCOC(=O)[C@H](CCc1ccccc1)N[C@@H](C)C(=O)N1Cc2ccccc2C[C@H]1C(=O)O`, the “activity change, negative = cytotoxicity” value was 3.72% (inactive).
In the case of `C=C(C)C(=O)OCCCCCCCCCCCC`, the Potency result was “inactive”.
As for `CC#C[C@]1(O)CC[C@H]2[C@@H]3CCC4=CC(=O)CCC4=C3[C@@H](c3ccc(N(C)C)cc3)C[C@@]21C`, the “activity change, negative = cytotoxicity” value was 9.86% [at 42.5 µM] (inactive).
Same read-out and setting: then `CC(=O)CCc1ccccc1`, with -5.85% (inactive).
With `CCCCC/C=C\C/C=C\CCCCCCCC(=O)OC`, the Potency entry is “inactive”.
Take `CC1(C)O[C@@H]2C[C@H]3[C@@H]4C[C@H](F)C5=CC(=O)CC[C@]5(C)[C@H]4[C@@H](O)C[C@]3(C)[C@]2(C(=O)CO)O1`: the “activity change, negative = cytotoxicity” value is 14.1% (inactive).
On to `Cc1cc(O)cc(C)c1Cl`, for which the Potency result was “inactive”.
Take `C=C1CC[C@H](O)CC1=C/C=C1\CCC[C@]2(C)[C@@H]([C@H](C)/C=C/[C@H](C)C(C)C)CC[C@@H]12`: the Potency entry was “inactive”.
Turning to `CCCCCCCCCCC=CC1CC(=O)OC1=O` (stereo not given), the “activity change, negative = cytotoxicity” value is -16.6% (inactive).
Take `CNC[C@H](O)[C@@H](O)[C@H](O)[C@H](O)CO`: the Potency result was “inactive”.
On the same count and under the same terms, then `Nc1cc(-c2ccncc2)c[nH]c1=O`, with “inactive”; and `C=C(C)C(=O)OCCC[Si](OC)(OC)OC`, with “inactive”.
The same measure, in the same setting: next, `CCC(C)C=O` (stereo not given): “inactive”; `C=C(C)C(=O)OCCCCCC`: “inactive”; `COC(=O)c1ccc(C(=O)OC)cc1`: 17.5 µM (active) and inactive.
On to `c1ccc2[nH]cnc2c1`, for which the Potency result was “inactive”.
In the case of `CC(C)(C)C1CCC(O)CC1` (stereo not given), the “activity change, negative = cytotoxicity” value was -1.07% (inactive).
Still for that read-out and setting: then `O=C1N=C(O)CN1/N=C/c1ccc(-c2ccc([N+](=O)[O-])cc2)o1`, with 0.5% [at 42.5 µM] (inactive).
For `CCCCCCOC(C)=O`, the Potency entry was “inactive and 8.63 µM (active)”.
Same read-out and setting: next, `CCCCCC/C=C/CCCCCCCC(=O)O`: “inactive”; `OC[C@@H](O)[C@@H](O)[C@H](O)[C@@H](O)CO`: “inactive”.
The same measure, in the same setting: then `OC[C@@H](O)[C@H](O)[C@H](O)[C@@H](O)CO`, with “inactive”.
With `NC(=O)NNc1ccccc1`, the Potency entry was “inactive”.
As to `Oc1ccc2ccccc2c1N=Nc1ccccc1`, the “activity change, negative = cytotoxicity” value is -0.609% (inactive).
As to `CC1Cc2ccccc2N1NC(=O)c1ccc(Cl)c(S(N)(=O)=O)c1` (stereo not given), the Potency entry was “inactive”.
Still for that read-out and setting: then `CC[Si](OC(C)=O)(OC(C)=O)OC(C)=O`, with “inactive”.
For the molecule `CC(C)(CO)COC(=O)C(C)(C)CO`, the “activity change, negative = cytotoxicity” value was -3.4% (inactive).
